Data taken from the supplement of paper PMC6555819.

Legend:
Assay in all cases: PBM binding z-score (relative to random genomic background probes); higher = stronger binding; sequences stand for … in GC…GCGATTGACAGCGTAGAATGAAGG
[1] = test system: FXR:RXRa (NR concentration 270 nM, RXRa partner concentration 90 nM)
Outline: (§1)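 Scanned fluorescence from custom Agilent 4×180K protein-binding microarrays was regression-normalized. Binding z-scores use random background probes as reference. Ligand-free nuclear receptor dimers were incubated on the arrays for 1 h and detected with antibodies against each partner (one per run).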

[2] = test system: LXRa:RXRa (NR concentration 270 nM, RXRa partner concentration 90 nM)
Outline: as §1

[3] = test system: LXRa homodimer (NR concentration 270 nM)
Outline: as §1

[4] = test system: LXRb:RXRa (NR concentration 270 nM, RXRa partner concentration 90 nM)
Outline: as §1

[5] = test system: LXRb homodimer (NR concentration 270 nM)
Outline: as §1

[6] = test system: PPARa:RXRa (NR concentration 270 nM, RXRa partner concentration 90 nM)
Outline: as §1

[7] = test system: PPARg:RXRa (NR concentration 180 nM, RXRa partner concentration 90 nM)
Outline: as §1

[8] = test system: PPARg:RXRa 270nM:90nM, anti-RXR (NR concentration 270 nM, RXRa partner concentration 90 nM)
Outline: as §1

[9] = test system: PPARg:RXRa 30nM:10nM, anti-RXR (NR concentration 30 nM, RXRa partner concentration 10 nM)
Outline: as §1

[10] = test system: PPARg:RXRa 90nM:30nM, anti-RXR (NR concentration 90 nM, RXRa partner concentration 30 nM)
Outline: as §1

Row | Sequence | PBM binding z-score [1] | PBM binding z-score [2] | PBM binding z-score [3] | PBM binding z-score [4] | PBM binding z-score [5] | PBM binding z-score [6] | PBM binding z-score [7] | PBM binding z-score [8] | PBM binding z-score [9] | PBM binding z-score [10]
1 | TCGAGTAGGTTACCAATGGGGTATTCAGCTTTCT | 0.116 | 0.749 | -0.345 | 0.847 | -0.514 | 0.988 | 0.229 | 1.14 | 1.34 | 1.28
2 | ACAGACAGGTGAGTGAAGGCAACTCAGCTGGACG | -0.0161 | -0.412 | -0.593 | -0.733 | -0.607 | -0.0544 | 0.543 | -0.0793 | -0.458 | -0.591
3 | TCTTGTAGATGAATAGAGGTTAAGAAAGTGCGCT | 1.46 | 3.5 | 0.638 | 1.98 | 0.559 | 1.93 | 0.366 | 2.17 | 3.31 | 2.67
4 | TAGCCTAGGTCAGATCGTGCCAGTATACGCTATA | 1.53 | 1.21 | -0.412 | 1.06 | 0.00468 | 1.91 | 0.806 | 0.67 | 0.0687 | 0.244
5 | TGAATGAGGTTATATGATCAGGGAACGTTGCAAA | 1.85 | 1.48 | -0.0351 | 1.25 | 0.134 | 2.97 | 1.44 | 1.76 | 1.05 | 1.45
6 | ACTCGGAGGACAAAGGTCAGAGATACGCCAGTGA | 4.21 | 4.08 | 1.83 | 3.54 | 0.52 | 4.69 | 7.66 | 6.85 | 6.73 | 7.24
7 | TGGAGTAGGTTAGGGGCATTCAGAATGGCGTCGA | 1.13 | 0.934 | 0.271 | 1.91 | 1.89 | 1.98 | 2.21 | 3.05 | 1.46 | 2.46
8 | ATATGGAGGTTATCGGGTCATTCAGTTTGCGCAT | 4.63 | 4.39 | 2.28 | 3.8 | 1.41 | 4.84 | 5.29 | 5 | 2.08 | 3.73
9 | CCGACTGGGGCAAAGGTTAGCATACTCAGTACGA | 0.945 | 0.762 | -0.315 | 1.27 | -1.29 | 4.88 | 10.7 | 8.69 | 9.08 | 9.54
10 | TGTCAAAGTTCATAGGTAACGTAAGTATCCACAC | 6.65 | 5.95 | 4.17 | 4.02 | 1.38 | 5.13 | 7.92 | 7.41 | 4.42 | 6.63
11 | CGTCAAAGTTCAAGGTAACGTTACAGAAAGCAGC | 6.48 | 5.5 | 3.04 | 3.64 | 1.12 | 4.78 | 4.55 | 5.04 | 2.28 | 4.37
12 | GGAACCAGGGCAAAGTTGATAGCATCTGTCGACG | 0.769 | 0.723 | -0.0781 | 0.931 | 0.32 | 4.38 | 7.33 | 7.61 | 6.29 | 7.86
13 | TCGGGTAGGTTACCAATGGGGCATTCAGCTTTCT | 0.661 | 1.91 | 0.192 | 1.61 | 0.113 | 1.22 | 0.0871 | 1.31 | 1.96 | 1.63
14 | CCAGACAGGTGAAAGGTAAGTCAGTCTGGTACGC | 0.207 | 0.575 | -0.142 | 0.505 | -0.505 | 2.87 | 4.52 | 5.14 | 3 | 4.82
15 | TCTAGTTGGTCAAAGGTCATACACTCGAAATGCG | 5.83 | 6.03 | 4.66 | 5.62 | 2.02 | 6.59 | 10.8 | 9.47 | 9.65 | 10.2
16 | GATACAGGGTCAGGTAGAGGCCAGAGTATGGAAA | 4.61 | 2.74 | -0.128 | 2.58 | -0.154 | 4.6 | 3.75 | 3.23 | 0.959 | 2.07
17 | CCAGACAGGTGGGAAGGTAACTCAGCCTCGATTA | -0.208 | -0.246 | 0.289 | 0.0174 | -0.794 | 0.0187 | 0.131 | -0.544 | -0.249 | -0.529
18 | CTAACTAGGTCATTGACAGGACAGTGAATAGTAA | 4.3 | 3.33 | 0.788 | 2.12 | 0.469 | 5.03 | 8.17 | 6.99 | 4.79 | 6.51
19 | GCTAGTTGGTCAGTAAAAGGTCACACAGCGGTCG | 3.2 | 4.47 | 4.65 | 4.17 | 0.715 | 4.62 | 2.84 | 4.58 | 2.15 | 4.37
20 | ATCGAAAGTTCGAAGGTGAGTATACCCACCCGAA | 0.822 | 1.16 | 0.11 | 0.739 | -0.0356 | 1.9 | 1.07 | 1.17 | 0.177 | 0.844
21 | TAGCGTAGGTCAGATCGGGCCAGTATACGCTATA | 2.62 | 1.36 | -0.421 | 0.809 | -0.55 | 1.99 | 0.602 | 0.725 | 0.0137 | 0.225
22 | AGAATGAGGTTATACGTATATCAGGGAAGAAAGT | 2.23 | 2.1 | 0.245 | 2.04 | 0.468 | 3.47 | 2.58 | 2.29 | 1.04 | 1.85
23 | GCTAGCAGGCCATTTGGGTCACTCGATGACGGGC | -0.0398 | -0.0743 | -0.738 | -0.0448 | -0.791 | 1.25 | 0.641 | 0.713 | -0.472 | 0.633
